Results taken from PubChem BioAssay AID1159580 (chemical genetic matrix, 2015).
Values joined by “and” are separate entries in the source; they are usually repeats but may differ in a detail not shown here. Equal values may be shown once. About 2,000 (36%) of roughly 5,500 compounds were called active. About 18% were inconclusive and are not listed. Cut-off read from the data, not from the text of the source: active = normalized growth mostly below about 0.91 (no sharp cut-off); inconclusive = no clear call, values can overlap the other calls; inactive = mostly above about 0.92. Some of the results follow.

Experiment: chemical genetic growth profiling, strain panel (AID 1159580);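 note: tested at 20 µM; growth read once vehicle control cultures reached saturation at 30 °C; 1 = growth at the plate median or of vehicle wells; lower values mean less growth of the strain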
Conditions: growth OD

Measured: normalized growth

CCCNC(C)C(=O)Nc1ccccc1C (stereo unspecified)
inactive: S. cerevisiae deletion strains, locus YJR066W, strain TOR1, stronger effect = lower value 0.979 | S. cerevisiae deletion strains, locus YJR075W, strain HOC1, stronger effect = lower value 1.01 | S. cerevisiae deletion strains, locus YKL009W, strain mrt4, stronger effect = lower value 1 | S. cerevisiae deletion strains, locus YKL068W, stronger effect = lower value 0.99 | S. cerevisiae deletion strains, locus YKL085W, strain MDH1 (second series), stronger effect = lower value 1 | S. cerevisiae deletion strains, locus YKL085W, strain MDH1, stronger effect = lower value 1 | S. cerevisiae deletion strains, locus YKL160W, strain elf1, stronger effect = lower value 1.01 | S. cerevisiae deletion strains, locus YKL190W, strain CNB1, stronger effect = lower value 1 | S. cerevisiae deletion strains, locus YKR001C, strain vps1, stronger effect = lower value 1 | S. cerevisiae deletion strains, locus YKR026C, strain gcn3, stronger effect = lower value 1 | S. cerevisiae deletion strains, locus YKR091W, strain srl3, stronger effect = lower value 1 | S. cerevisiae deletion strains, locus YLL001W, strain dnm1, stronger effect = lower value 1.01 | S. cerevisiae deletion strains, locus YLL026W, stronger effect = lower value 1.01 | S. cerevisiae deletion strains, locus YLL041C, strain sdh2, stronger effect = lower value 0.997 | S. cerevisiae deletion strains, locus YLR027C, strain aat2, stronger effect = lower value 1.01 | S. cerevisiae deletion strains, locus YLR039C, strain RIC1, stronger effect = lower value 1.03 | S. cerevisiae deletion strains, locus YLR058C, strain SHM2, stronger effect = lower value 1.01 | S. cerevisiae deletion strains, locus YLR102C, strain apc9, stronger effect = lower value 0.989 | S. cerevisiae deletion strains, locus YLR113W, strain HOG1, stronger effect = lower value 1.09 | S. cerevisiae deletion strains, locus YLR221C, strain rsa3, stronger effect = lower value 0.988 | S. cerevisiae deletion strains, locus YLR258W, strain gsy2, stronger effect = lower value 0.999 | S. cerevisiae deletion strains, locus YLR262C, strain YPT6 (second series), stronger effect = lower value 1.02 | S. cerevisiae deletion strains, locus YLR262C, strain YPT6, stronger effect = lower value 1.07 | S. cerevisiae deletion strains, locus YLR268W, strain sec22, stronger effect = lower value 0.989 | S. cerevisiae deletion strains, locus YLR320W, strain mms22, stronger effect = lower value 1.01 | S. cerevisiae deletion strains, locus YLR330W, strain CHS5, stronger effect = lower value 1.01 | S. cerevisiae deletion strains, locus YLR342W, strain FKS1 (second series), stronger effect = lower value 0.996 | S. cerevisiae deletion strains, locus YLR342W, strain FKS1, stronger effect = lower value 1.01 | S. cerevisiae deletion strains, locus YLR357W, strain rsc2, stronger effect = lower value 0.981 | S. cerevisiae deletion strains, locus YLR370C, strain arc18, stronger effect = lower value 1.01 | S. cerevisiae deletion strains, locus YLR371W, strain rom2, stronger effect = lower value 0.983 | S. cerevisiae deletion strains, locus YLR384C, strain iki3, stronger effect = lower value 1.01 | S. cerevisiae deletion strains, locus YLR418C, strain cdc73, stronger effect = lower value 0.967 | S. cerevisiae deletion strains, locus YML016C, strain PPZ1, stronger effect = lower value 1.01 | S. cerevisiae deletion strains, locus YML032C, strain rad52, stronger effect = lower value 0.987 | S. cerevisiae deletion strains, locus YML120C, strain ndi1, stronger effect = lower value 1 | S. cerevisiae deletion strains, locus YML124C, strain tub3, stronger effect = lower value 0.989 | S. cerevisiae deletion strains, locus YMR058W, strain fet3, stronger effect = lower value 1 | S. cerevisiae deletion strains, locus YMR078C, strain ctf18, stronger effect = lower value 0.993 | S. cerevisiae deletion strains, locus YMR125W, strain sto1, stronger effect = lower value 1.02 | S. cerevisiae deletion strains, locus YMR129W, stronger effect = lower value 1 | S. cerevisiae deletion strains, locus YMR205C, strain PFK2, stronger effect = lower value 1 | S. cerevisiae deletion strains, locus YMR223W, strain ubp8, stronger effect = lower value 0.972 | S. cerevisiae deletion strains, locus YMR231W, strain pep5, stronger effect = lower value 1.01 | S. cerevisiae deletion strains, locus YMR263W, strain SAP30, stronger effect = lower value 1 | S. cerevisiae deletion strains, locus YMR307W, strain GAS1, stronger effect = lower value 0.949 | S. cerevisiae deletion strains, locus YNL067W, strain RPL9B, stronger effect = lower value 1.02 | S. cerevisiae deletion strains, locus YNL071W, strain lat1, stronger effect = lower value 1 | S. cerevisiae deletion strains, locus YNL153C, strain GIM3, stronger effect = lower value 0.963 | S. cerevisiae deletion strains, locus YNL175C, strain NOP13, stronger effect = lower value 1.01 | S. cerevisiae deletion strains, locus YNL183C, strain NPR1, stronger effect = lower value 1 | S. cerevisiae deletion strains, locus YNL197C, strain WHI3, stronger effect = lower value 1.04 | S. cerevisiae deletion strains, locus YNL209W, strain ssb2, stronger effect = lower value 1 | S. cerevisiae deletion strains, locus YNL224C, strain SQS1, stronger effect = lower value 0.989 | S. cerevisiae deletion strains, locus YNL233W, strain BNI4, stronger effect = lower value 1.03 | S. cerevisiae deletion strains, locus YNL248C, strain rpa49, stronger effect = lower value 1.01 | S. cerevisiae deletion strains, locus YNL250W, strain rad50, stronger effect = lower value 0.983 | S. cerevisiae deletion strains, locus YNL271C, strain bni1, stronger effect = lower value 0.996 | S. cerevisiae deletion strains, locus YNL298W, strain CLA4, stronger effect = lower value 0.985 | S. cerevisiae deletion strains, locus YNL307C, strain MCK1, stronger effect = lower value 0.998 | S. cerevisiae deletion strains, locus YNL322C, strain KRE1 (second series), stronger effect = lower value 1 | S. cerevisiae deletion strains, locus YNL322C, strain KRE1, stronger effect = lower value 1 and 1.02 | S. cerevisiae deletion strains, locus YNR049C, strain mso1, stronger effect = lower value 1.01 | S. cerevisiae deletion strains, locus YNR052C, strain pop2, stronger effect = lower value 0.998 | S. cerevisiae deletion strains, locus YOL006C, strain TOP1, stronger effect = lower value 1.04 | S. cerevisiae deletion strains, locus YOL012C, strain htz1 0.66 | S. cerevisiae deletion strains, locus YOL147C, strain pex11, stronger effect = lower value 0.979 | S. cerevisiae deletion strains, locus YOR001W, strain rrp6, stronger effect = lower value 0.994 | S. cerevisiae deletion strains, locus YOR061W, strain CKA2, stronger effect = lower value 1.02 | S. cerevisiae deletion strains, locus YOR069W, strain VPS5, stronger effect = lower value 1 | S. cerevisiae deletion strains, locus YOR070C, strain gyp1, stronger effect = lower value 1 | S. cerevisiae deletion strains, locus YOR080W, strain dia2, stronger effect = lower value 0.999 | S. cerevisiae deletion strains, locus YOR083W, strain WHI5 (second series), stronger effect = lower value 1.01 | S. cerevisiae deletion strains, locus YOR083W, strain WHI5, stronger effect = lower value 1 | S. cerevisiae deletion strains, locus YOR106W, strain vam3, stronger effect = lower value 1 | S. cerevisiae deletion strains, locus YOR136W, strain idh2, stronger effect = lower value 0.992 | S. cerevisiae deletion strains, locus YOR144C, strain elg1, stronger effect = lower value 0.977 | S. cerevisiae deletion strains, locus YOR184W, strain ser1, stronger effect = lower value 0.968 | S. cerevisiae deletion strains, locus YOR231W, strain MKK1, stronger effect = lower value 1.09 | S. cerevisiae deletion strains, locus YOR265W, strain rbl2, stronger effect = lower value 1.01 | S. cerevisiae deletion strains, locus YOR270C, strain vph1, stronger effect = lower value 0.987 | S. cerevisiae deletion strains, locus YOR290C, strain snf2, stronger effect = lower value 0.992 | S. cerevisiae deletion strains, locus YOR316C, strain cot1, stronger effect = lower value 0.998 | S. cerevisiae deletion strains, locus YPL051W, strain arl3, stronger effect = lower value 1 | S. cerevisiae deletion strains, locus YPL055C, strain LGE1, stronger effect = lower value 1 | S. cerevisiae deletion strains, locus YPL078C, strain atp4, stronger effect = lower value 0.999 | S. cerevisiae deletion strains, locus YPL106C, strain sse1, stronger effect = lower value 0.989 | S. cerevisiae deletion strains, locus YPL240C, strain hsp82, stronger effect = lower value 1.01 | S. cerevisiae deletion strains, locus YPL241C, strain CIN2, stronger effect = lower value 1.01 | S. cerevisiae deletion strains, locus YPL256C, strain CLN2, stronger effect = lower value 1.09 | S. cerevisiae deletion strains, locus YPR119W, strain clb2, stronger effect = lower value 0.99 | S. cerevisiae deletion strains, locus YPR141C, strain kar3, stronger effect = lower value 0.984 | S. cerevisiae deletion strains, locus YPR163C, strain tif3, stronger effect = lower value 0.99 | S. cerevisiae deletion strains, locus YPR167C, strain met16, stronger effect = lower value 0.994 | S. cerevisiae deletion strains, strain wtn01, stronger effect = lower value 0.993 | S. cerevisiae strains, strain wild type, stronger effect = lower value 1.01
